Laboratory results as given in paper PMC7862700, “An all-to-all approach to the identification of sequence-specific readers for epigenetic DNA modifications on cytosine”.

Key:
Test in all cases: DAPPL (digital affinity profiling via proximity ligation, sequencing); 10 mM Tris-HCl pH 7.5, 50 mM NaCl, 1 mM DTT, 4% glycerol, room temperature, 30 min; GST-TFs on glutathione beads, 16-mer random dsDNA library, 0.1% formaldehyde crosslink after washing; high values mean tight binding
[1] = biological target: T1, FEV (Homo sapiens, UniProt Q99581 1-238); conditions: protein: recombinant; tags: N-terminal GST; dsDNA, one strand shown
T1 sequence: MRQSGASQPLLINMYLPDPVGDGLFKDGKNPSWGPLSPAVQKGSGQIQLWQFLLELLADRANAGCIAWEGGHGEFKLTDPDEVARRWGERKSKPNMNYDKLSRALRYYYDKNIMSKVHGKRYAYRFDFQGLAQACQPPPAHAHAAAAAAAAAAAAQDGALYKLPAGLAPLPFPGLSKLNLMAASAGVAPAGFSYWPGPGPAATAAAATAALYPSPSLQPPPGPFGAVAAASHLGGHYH
Outline: (§1)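 Pools of DNA-barcoded human transcription factors, expressed in yeast as GST fusions on glutathione beads and combined with a tag-only sample, were incubated with 200 nmole of a 16-mer random double-stranded DNA library. Incubation took 30 min at room temperature in Tris/NaCl/DTT/glycerol buffer and was followed by washing, 0.1% formaldehyde crosslinking, proximity ligation (BsaI/T4 ligase, 1 h, 37 °C), PCR amplification and sequencing on an Illumina NextSeq500. Binding signal is the ratio of a hexamer's read frequency for a factor to its frequency for the tag-only sample.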

[2] = biological target: ETV5 (Homo sapiens, UniProt P41161 1-510); conditions: protein: recombinant; tags: N-terminal GST; dsDNA, one strand shown
Chain of ETV5 (P41161 whole entry): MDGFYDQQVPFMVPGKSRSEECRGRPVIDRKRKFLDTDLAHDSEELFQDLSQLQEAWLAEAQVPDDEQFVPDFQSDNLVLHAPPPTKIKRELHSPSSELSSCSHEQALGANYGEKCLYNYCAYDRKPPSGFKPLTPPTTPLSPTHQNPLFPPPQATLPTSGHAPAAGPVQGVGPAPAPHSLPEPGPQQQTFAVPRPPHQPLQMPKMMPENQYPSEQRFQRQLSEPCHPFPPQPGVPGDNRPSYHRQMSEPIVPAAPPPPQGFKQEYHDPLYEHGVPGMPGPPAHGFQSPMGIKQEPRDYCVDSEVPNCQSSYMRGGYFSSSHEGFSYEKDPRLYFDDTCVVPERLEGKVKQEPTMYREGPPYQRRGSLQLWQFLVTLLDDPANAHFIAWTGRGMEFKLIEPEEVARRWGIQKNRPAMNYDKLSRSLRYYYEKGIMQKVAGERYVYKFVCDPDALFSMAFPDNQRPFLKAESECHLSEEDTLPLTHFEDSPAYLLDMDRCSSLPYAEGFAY
Outline: as §1

[3] = biological target: HSF1 (Homo sapiens, UniProt Q00613 1-529); conditions: protein: recombinant; tags: N-terminal GST; chain copies: 3; dsDNA, one strand shown
Chain of HSF1 (Q00613 whole entry): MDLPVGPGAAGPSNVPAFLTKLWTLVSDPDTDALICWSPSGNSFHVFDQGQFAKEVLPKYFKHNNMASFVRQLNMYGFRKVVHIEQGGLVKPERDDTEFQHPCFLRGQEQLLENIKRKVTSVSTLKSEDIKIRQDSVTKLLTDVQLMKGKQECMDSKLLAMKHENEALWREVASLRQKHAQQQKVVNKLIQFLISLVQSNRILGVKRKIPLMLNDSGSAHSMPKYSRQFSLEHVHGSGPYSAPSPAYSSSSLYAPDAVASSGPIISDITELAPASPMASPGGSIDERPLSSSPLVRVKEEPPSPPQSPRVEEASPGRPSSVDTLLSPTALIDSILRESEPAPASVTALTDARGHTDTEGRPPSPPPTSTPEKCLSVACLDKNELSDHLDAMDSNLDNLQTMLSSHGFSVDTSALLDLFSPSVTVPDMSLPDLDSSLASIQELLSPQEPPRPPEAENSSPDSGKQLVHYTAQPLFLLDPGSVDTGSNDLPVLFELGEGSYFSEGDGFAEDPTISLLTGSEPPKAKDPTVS
Outline: as §1

[4] = biological target: T2, SPIC (Homo sapiens, UniProt Q8N5J4 1-248); conditions: protein: recombinant; tags: N-terminal GST; dsDNA, one strand shown
T2 sequence: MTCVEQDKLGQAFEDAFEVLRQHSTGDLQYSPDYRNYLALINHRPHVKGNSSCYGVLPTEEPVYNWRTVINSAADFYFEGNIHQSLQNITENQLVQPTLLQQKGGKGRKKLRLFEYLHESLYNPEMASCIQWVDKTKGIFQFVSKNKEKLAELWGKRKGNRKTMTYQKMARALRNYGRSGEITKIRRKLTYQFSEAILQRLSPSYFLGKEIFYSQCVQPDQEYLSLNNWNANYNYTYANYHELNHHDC
Outline: as §1

[5] = biological target: ELF4 (Homo sapiens, UniProt Q99607 1-663); conditions: protein: recombinant; tags: N-terminal GST; dsDNA, one strand shown
Chain of ELF4 (Q99607 whole entry): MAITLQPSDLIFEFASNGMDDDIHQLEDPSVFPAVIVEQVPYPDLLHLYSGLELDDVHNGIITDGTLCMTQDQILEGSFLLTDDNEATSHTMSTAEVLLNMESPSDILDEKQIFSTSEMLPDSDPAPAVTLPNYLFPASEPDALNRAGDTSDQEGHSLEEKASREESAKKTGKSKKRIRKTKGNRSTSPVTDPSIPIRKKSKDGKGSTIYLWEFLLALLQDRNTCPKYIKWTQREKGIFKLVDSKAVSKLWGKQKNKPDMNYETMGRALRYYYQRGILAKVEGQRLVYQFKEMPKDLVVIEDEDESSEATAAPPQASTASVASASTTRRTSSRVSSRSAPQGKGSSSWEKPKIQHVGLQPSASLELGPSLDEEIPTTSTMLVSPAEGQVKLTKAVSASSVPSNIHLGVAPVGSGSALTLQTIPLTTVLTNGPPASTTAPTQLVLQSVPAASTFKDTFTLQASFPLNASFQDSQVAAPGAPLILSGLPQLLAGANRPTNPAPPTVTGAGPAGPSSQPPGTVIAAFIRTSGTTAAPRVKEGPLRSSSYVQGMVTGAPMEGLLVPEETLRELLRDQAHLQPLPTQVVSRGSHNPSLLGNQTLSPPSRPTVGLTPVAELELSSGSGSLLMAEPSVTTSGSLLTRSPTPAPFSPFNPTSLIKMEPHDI
Outline: as §1

[6] = biological target: T3, ELK4 (Homo sapiens, UniProt P28324-2 1-405); conditions: protein: recombinant; tags: N-terminal GST; dsDNA, one strand shown
T3 sequence: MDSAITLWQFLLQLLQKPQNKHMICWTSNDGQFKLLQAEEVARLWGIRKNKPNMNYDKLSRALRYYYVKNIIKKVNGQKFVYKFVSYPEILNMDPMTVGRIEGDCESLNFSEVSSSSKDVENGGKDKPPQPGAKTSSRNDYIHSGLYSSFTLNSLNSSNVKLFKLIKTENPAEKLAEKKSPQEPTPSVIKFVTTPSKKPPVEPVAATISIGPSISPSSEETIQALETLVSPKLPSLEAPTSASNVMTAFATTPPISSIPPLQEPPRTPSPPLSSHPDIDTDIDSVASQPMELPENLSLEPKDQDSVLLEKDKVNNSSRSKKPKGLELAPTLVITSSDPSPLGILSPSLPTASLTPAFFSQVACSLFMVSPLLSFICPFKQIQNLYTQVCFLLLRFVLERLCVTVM
Outline: as §1

[7] = biological target: T4, ETV2 (Homo sapiens, UniProt O00321 1-342); conditions: protein: recombinant; tags: N-terminal GST; dsDNA, one strand shown
T4 sequence: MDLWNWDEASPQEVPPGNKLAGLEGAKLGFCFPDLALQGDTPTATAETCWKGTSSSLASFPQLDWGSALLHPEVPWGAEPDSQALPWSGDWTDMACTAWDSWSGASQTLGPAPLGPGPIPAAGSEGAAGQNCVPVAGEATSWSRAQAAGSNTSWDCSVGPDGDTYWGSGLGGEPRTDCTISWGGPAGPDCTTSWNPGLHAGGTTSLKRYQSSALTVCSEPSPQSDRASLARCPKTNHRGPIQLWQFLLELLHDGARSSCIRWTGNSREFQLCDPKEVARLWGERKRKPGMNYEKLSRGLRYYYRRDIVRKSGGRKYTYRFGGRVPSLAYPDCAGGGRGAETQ
Outline: as §1

[8] = biological target: T5, ELF3 (Homo sapiens, UniProt P78545 1-371); conditions: protein: recombinant; tags: N-terminal GST; dsDNA, one strand shown
T5 sequence: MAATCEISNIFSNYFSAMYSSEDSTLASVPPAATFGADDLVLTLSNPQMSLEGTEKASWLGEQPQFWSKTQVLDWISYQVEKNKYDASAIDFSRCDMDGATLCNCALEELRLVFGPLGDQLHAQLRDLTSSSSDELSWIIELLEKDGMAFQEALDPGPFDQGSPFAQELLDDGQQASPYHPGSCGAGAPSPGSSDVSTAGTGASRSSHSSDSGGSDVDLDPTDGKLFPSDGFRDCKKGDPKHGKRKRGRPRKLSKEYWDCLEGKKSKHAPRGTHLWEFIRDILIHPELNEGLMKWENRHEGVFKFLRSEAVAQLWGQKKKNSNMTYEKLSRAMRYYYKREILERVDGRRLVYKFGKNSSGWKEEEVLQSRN
Outline: as §1

[9] = biological target: CRX (Homo sapiens, UniProt O43186 1-299); conditions: protein: recombinant; tags: N-terminal GST; dsDNA, one strand shown
Chain of CRX (O43186 whole entry): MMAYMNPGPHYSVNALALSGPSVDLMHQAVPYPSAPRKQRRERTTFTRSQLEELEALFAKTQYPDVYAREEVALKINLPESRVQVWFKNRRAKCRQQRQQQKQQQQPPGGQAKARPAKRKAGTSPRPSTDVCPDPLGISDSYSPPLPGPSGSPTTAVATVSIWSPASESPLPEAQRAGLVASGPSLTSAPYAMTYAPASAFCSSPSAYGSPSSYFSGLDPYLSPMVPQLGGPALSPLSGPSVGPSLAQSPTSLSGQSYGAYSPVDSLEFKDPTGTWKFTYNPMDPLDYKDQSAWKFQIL
Outline: as §1

[10] = biological target: ETV1 (Homo sapiens, UniProt P50549 1-477); conditions: protein: recombinant; tags: N-terminal GST; dsDNA, one strand shown
Chain of ETV1 (P50549 whole entry): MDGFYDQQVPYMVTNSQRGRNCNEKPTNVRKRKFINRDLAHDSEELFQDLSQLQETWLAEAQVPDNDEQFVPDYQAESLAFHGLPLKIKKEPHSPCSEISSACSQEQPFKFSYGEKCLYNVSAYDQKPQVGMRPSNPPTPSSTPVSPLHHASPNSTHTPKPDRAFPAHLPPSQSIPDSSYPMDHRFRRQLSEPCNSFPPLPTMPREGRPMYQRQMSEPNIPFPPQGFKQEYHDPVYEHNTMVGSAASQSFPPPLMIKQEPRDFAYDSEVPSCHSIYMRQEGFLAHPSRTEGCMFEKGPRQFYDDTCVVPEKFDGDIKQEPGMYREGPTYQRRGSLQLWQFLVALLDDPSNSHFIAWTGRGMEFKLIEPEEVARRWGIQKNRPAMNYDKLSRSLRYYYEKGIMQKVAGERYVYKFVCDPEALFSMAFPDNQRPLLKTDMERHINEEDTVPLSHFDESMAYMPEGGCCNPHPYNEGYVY
Outline: as §1

[11] = biological target: T6, ERF (Homo sapiens, UniProt P50548 1-548); conditions: protein: recombinant; tags: N-terminal GST; dsDNA, one strand shown
T6 sequence: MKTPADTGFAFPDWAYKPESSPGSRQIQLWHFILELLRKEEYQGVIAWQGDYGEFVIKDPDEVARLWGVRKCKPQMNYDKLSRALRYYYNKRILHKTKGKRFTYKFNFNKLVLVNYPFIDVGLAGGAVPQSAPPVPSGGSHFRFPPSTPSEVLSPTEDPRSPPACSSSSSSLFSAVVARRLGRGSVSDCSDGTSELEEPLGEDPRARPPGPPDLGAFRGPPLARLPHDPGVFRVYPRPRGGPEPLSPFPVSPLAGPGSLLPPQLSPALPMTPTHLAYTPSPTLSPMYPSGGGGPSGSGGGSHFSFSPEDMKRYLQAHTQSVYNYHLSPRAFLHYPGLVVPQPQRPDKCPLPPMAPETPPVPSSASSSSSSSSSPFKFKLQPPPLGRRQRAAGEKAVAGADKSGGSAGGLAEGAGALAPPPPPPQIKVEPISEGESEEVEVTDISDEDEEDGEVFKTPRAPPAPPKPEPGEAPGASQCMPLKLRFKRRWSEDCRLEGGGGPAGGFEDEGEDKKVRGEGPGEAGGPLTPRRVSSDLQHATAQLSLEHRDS
Outline: as §1

[12] = biological target: T7, ETV3L (Homo sapiens, UniProt Q6ZN32 1-361); conditions: protein: recombinant; tags: N-terminal GST; dsDNA, one strand shown
T7 sequence: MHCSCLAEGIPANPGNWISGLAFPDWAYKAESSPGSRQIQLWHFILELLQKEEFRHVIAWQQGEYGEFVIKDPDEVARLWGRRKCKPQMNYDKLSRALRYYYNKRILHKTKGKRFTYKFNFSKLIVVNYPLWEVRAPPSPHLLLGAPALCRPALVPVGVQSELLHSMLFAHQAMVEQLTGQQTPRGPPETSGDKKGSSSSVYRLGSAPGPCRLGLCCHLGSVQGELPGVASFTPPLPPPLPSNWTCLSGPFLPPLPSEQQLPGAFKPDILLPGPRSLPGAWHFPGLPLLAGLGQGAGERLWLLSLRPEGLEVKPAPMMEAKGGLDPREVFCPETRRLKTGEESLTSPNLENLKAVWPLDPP
Outline: as §1

[13] = biological target: T8, ETS2 (Homo sapiens, UniProt P15036 1-469); conditions: protein: recombinant; tags: N-terminal GST; dsDNA, one strand shown
T8 sequence: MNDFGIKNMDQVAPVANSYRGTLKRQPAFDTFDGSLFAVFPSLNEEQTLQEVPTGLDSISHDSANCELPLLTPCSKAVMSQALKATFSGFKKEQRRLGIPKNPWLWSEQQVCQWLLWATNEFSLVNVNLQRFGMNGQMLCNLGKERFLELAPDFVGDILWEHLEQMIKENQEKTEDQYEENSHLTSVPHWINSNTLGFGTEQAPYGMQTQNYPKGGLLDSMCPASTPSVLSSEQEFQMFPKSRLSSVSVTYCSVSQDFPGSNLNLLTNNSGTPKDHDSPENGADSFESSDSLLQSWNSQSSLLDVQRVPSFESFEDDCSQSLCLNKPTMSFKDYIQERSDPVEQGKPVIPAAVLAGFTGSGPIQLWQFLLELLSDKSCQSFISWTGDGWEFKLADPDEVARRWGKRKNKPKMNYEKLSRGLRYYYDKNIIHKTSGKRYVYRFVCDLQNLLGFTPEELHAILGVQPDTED
Outline: as §1

[14] = biological target: T9, SPDEF (Homo sapiens, UniProt O95238 1-335); conditions: protein: recombinant; tags: N-terminal GST; dsDNA, one strand shown
T9 sequence: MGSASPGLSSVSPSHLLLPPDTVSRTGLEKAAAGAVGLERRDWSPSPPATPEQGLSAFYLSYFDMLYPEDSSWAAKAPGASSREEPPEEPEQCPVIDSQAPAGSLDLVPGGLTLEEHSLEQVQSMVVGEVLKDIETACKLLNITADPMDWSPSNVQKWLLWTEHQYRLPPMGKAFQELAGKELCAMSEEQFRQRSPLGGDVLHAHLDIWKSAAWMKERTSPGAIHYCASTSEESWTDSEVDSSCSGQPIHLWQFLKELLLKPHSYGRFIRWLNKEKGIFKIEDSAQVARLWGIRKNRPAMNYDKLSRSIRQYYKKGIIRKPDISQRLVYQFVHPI
Outline: as §1

[15] = biological target: T10, ETV7 (Homo sapiens, UniProt Q9Y603 1-341); conditions: protein: recombinant; tags: N-terminal GST; dsDNA, one strand shown
T10 sequence: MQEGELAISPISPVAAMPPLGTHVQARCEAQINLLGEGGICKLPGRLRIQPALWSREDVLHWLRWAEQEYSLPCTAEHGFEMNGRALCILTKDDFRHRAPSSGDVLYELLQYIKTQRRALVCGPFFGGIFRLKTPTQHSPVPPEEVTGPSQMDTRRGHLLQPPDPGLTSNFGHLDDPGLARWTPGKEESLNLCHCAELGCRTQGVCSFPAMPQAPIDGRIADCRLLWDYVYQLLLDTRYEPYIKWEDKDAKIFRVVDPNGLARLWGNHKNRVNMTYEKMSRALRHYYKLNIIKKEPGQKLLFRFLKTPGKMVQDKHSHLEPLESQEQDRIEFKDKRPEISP
Outline: as §1

[16] = biological target: T11, ELF5 (Homo sapiens, UniProt Q9UKW6-2 1-255); conditions: protein: recombinant; tags: N-terminal GST; dsDNA, one strand shown
T11 sequence: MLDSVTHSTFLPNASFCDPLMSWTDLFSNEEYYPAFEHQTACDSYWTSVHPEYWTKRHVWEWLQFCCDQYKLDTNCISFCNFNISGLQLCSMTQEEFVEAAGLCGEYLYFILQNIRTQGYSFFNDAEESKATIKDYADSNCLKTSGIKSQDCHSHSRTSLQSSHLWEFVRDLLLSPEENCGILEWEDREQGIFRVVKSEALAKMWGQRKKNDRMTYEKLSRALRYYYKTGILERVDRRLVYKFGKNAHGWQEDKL
Outline: as §1

[17] = biological target: T12, ETV3 (Homo sapiens, UniProt P41162-2 1-143); conditions: protein: recombinant; tags: N-terminal GST; dsDNA, one strand shown
T12 sequence: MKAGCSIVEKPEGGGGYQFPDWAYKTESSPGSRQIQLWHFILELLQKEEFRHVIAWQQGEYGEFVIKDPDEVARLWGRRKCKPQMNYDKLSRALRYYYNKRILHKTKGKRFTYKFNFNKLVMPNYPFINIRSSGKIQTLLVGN
Outline: as §1

[18] = biological target: ETV6 (Homo sapiens, UniProt P41212 1-452); conditions: protein: recombinant; tags: N-terminal GST; dsDNA, one strand shown
Chain of ETV6 (P41212 whole entry): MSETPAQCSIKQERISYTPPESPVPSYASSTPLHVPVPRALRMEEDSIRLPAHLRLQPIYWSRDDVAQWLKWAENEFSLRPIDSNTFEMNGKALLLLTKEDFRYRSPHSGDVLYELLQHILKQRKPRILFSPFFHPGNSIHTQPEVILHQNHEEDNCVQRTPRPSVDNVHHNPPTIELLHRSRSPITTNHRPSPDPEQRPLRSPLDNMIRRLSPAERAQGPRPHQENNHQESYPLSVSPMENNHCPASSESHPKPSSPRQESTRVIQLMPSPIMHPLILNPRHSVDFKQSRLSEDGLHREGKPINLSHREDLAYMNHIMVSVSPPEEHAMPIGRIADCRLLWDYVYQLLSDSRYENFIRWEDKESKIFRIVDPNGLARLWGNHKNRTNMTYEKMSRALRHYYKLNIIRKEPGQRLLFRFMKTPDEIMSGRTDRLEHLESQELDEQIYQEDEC
Outline: as §1

ATCAAC was tested, and the binding signal [1] was 1.13 fold enrichment (6-mer frequency, TF over GST control), the binding signal [2] was 1.04 fold enrichment (6-mer frequency, TF over GST control) and the binding signal [3] was 1.02 fold enrichment (6-mer frequency, TF over GST control). For the same sequence, the binding signal [4] was 1.03 fold enrichment (6-mer frequency, TF over GST control), the binding signal [5] was 1.09 fold enrichment (6-mer frequency, TF over GST control) and the binding signal [6] was 1.14 fold enrichment (6-mer frequency, TF over GST control). The binding signal [7] was 1.18 fold enrichment (6-mer frequency, TF over GST control), the binding signal [8] was 1.08 fold enrichment (6-mer frequency, TF over GST control) and the binding signal [9] was 1.25 fold enrichment (6-mer frequency, TF over GST control). The binding signal [10] was 1.1 fold enrichment (6-mer frequency, TF over GST control), the binding signal [11] was 1.15 fold enrichment (6-mer frequency, TF over GST control) and the binding signal [12] was 1.23 fold enrichment (6-mer frequency, TF over GST control). The binding signal [13] was 1.18 fold enrichment (6-mer frequency, TF over GST control), the binding signal [14] was 1.06 fold enrichment (6-mer frequency, TF over GST control) and the binding signal [15] was 1.02 fold enrichment (6-mer frequency, TF over GST control). For the same sequence, the binding signal [16] was 1.02 fold enrichment (6-mer frequency, TF over GST control), the binding signal [17] was 1.12 fold enrichment (6-mer frequency, TF over GST control) and the binding signal [18] was 1.1 fold enrichment (6-mer frequency, TF over GST control).
